TDP1 cell CPT = growth inhibition of DT40 Tdp1-/-;hTDP1 cells with camptothecin (screen for TDP1 inhibitors); chicken DT40 Tdp1-/-;hTDP1 cells + 20 nM CPT, ATP luminescence, 48 h; Potency, µM (highest dose often 46.2 µM), usual class: inhibitors; 420,000 tested, 12% active; also: nearly all actives have a fitted effect of over 55% in size
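Chicken DT40 Tdp1-/- cells complemented with human TDP1, 400 cells/well, exposed to compounds plus 20 nM camptothecin for at least 48 h at 37 C; viability read as ATP content by CellTiter-Glo luminescence.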
IL-1B inflam inh = inflammasome signaling inhibition, IL-1 beta readout | activity change, % at 57.5 µM | AID 743279 | 360,000 tested, 4.7% active | THP-1 LPS/ATP IL-1B secretion, AlphaLISA, 16 h; stronger effect = lower value; in the data active = activity change below about -50%; inconclusive = mostly about -30% to -49%
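THP-1 cells pretreated 1 hr with compounds (up to 57.5 uM final), then stimulated with LPS (250 ng/mL final) plus ATP (1.25 mM final); secreted IL-1B measured by AlphaLISA after 16 hr, decreased signal indicating inhibition.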
MCF10A rereplic = inducers of DNA re-replication in MCF 10A breast cells. MCF 10A DNA re-replication, Hoechst nuclear intensity, 48 h. Potency, µM (highest dose often 46.1 µM), actives largely listed as activators. 350,000 tested, 2.9% active; also: nearly all actives have a fitted effect of over 50% in size
SW480 rerep = induces DNA re-replication in SW480 colon adenocarcinoma cells. 340,000 tested, 1.8% active. Potency, µM (highest dose often 46.1 µM), most hits filed as activators. SW480 DNA re-replication, Hoechst DNA content imaging, 48 h; also: nearly all actives have a fitted effect of over 55% in size
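SW480 cells exposed to compounds for 48 hr at 37 C, 5% CO2, then Hoechst-stained 40 min. Nuclear DNA content imaged by fluorescence scanning (405 nm excitation, 500-530 nm emission); re-replication scored as increased high-intensity nuclei.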
TDP1 cell noCPT = qHTS for Inhibitors of human tyrosyl-DNA phosphodiesterase 1 (TDP1): qHTS in cells in absence of CPT. DT40 Tdp1-/- hTDP1 cells, no CPT, ATP luminescence, 48 h. Potency, µM (top dose mostly 46.2 µM), most hits filed as inhibitors. 420,000 tested, 15% active. AID 686978, 2013; also: nearly all actives have a fitted effect of over 55% in size
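Growth kinetics read by CellTiter-Glo luminescence after ≥48 hr at 37 °C. Cells: DT40 Tdp1-/- stably carrying human TDP1, 400 per well, compound exposure in the absence of CPT (DMSO vehicle).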
Chronic BCR inh = blocks chronic active B-cell receptor signaling | ABC-DLBCL IkBa-CBG/CBR reporter, luminescence ratio, 4 h | Potency, µM (titrated, usually from 46.1 µM), hits mostly inhibitors | 340,000 tested, 0.05% active | AID 493014; active = well fitted inhibition curve with a large enough effect in the signal ratio, with a control signal flat, not every such curve was filed as active; inconclusive = small, poorly fitted or top-dose-only effect, or effect the other way, or a change in a side signal; the % refers to the signal ratio
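Doxycycline induced both beetle luciferases in TMD8 lymphoma cells; IKK-driven degradation limits the IkappaBalpha-fused green signal, while red luminescence normalises for cell number and nonspecific effects. Compounds tested up to 46 uM, 4 hrs.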
Large screens that a line does not name were inactive; ! = a repeat was not active. Sampled rows, rich in hits. Any-hit rate of the full collection: about 19%. Unless noted, calls follow the shape of the dose curve; as a rule, active = well fitted curve in the direction sought with a large enough effect; inconclusive = small, poorly fitted or top-dose-only effect, or another doubt; inactive = no such curve, though single readings can be large; an effect the other way counts as inactive or inconclusive.

CCOC(=O)C1CCN(C(=O)c2ccc3c(=O)n4nc(Nc5cc(C)ccc5C)sc4nc3c2)CC1	TDP1 cell CPT 9.2µM, SW480 rerep inconclusive, TDP1 cell noCPT 18µM, Chronic BCR inh inconclusive
Cc1cccc(NC(=O)c2c(C)oc3ncn(CC(C)C)c(=O)c23)n1	TDP1 cell CPT 10.3µM, TDP1 cell noCPT 9.2µM (no result: IL-1B inflam inh, MCF10A rereplic, SW480 rerep, Chronic BCR inh)
COc1ccc(Nc2nnc(-c3cc4cc(Cl)ccc4oc3=O)s2)cc1	none (no result: IL-1B inflam inh, MCF10A rereplic, SW480 rerep, Chronic BCR inh)
COc1ccc2sc(NC(=O)NC(=O)c3c(Cl)cccc3Cl)nc2c1	IL-1B inflam inh -88.5, MCF10A rereplic inconclusive, TDP1 cell noCPT inconclusive, Chronic BCR inh inconclusive
COc1ccc(C(=O)NCCOc2ccccc2Cl)c(OC)c1OC	TDP1 cell CPT inconclusive, TDP1 cell noCPT inconclusive, Chronic BCR inh inconclusive
CN(C(=O)CSc1nc2ccccc2o1)C1CCCCC1	TDP1 cell CPT inconclusive, IL-1B inflam inh inconclusive, TDP1 cell noCPT 29.1µM, Chronic BCR inh inconclusive
COc1cc(OC)c(C2=NOC(C(=O)NCCc3ccccc3)C2)cc1Cl (stereo not drawn)	Chronic BCR inh inconclusive
COc1cc(NC(=O)CC(C)S(=O)(=O)c2ccc3c(c2)CCN3C(C)=O)cc(OC)c1OC (stereo not drawn)	none (no result: IL-1B inflam inh, MCF10A rereplic, SW480 rerep, Chronic BCR inh)
CCCNC(=O)CNC(=O)c1ccccc1OCC(=O)Nc1ccc(Br)cc1	TDP1 cell noCPT inconclusive (no result: IL-1B inflam inh, MCF10A rereplic, SW480 rerep, Chronic BCR inh)
Cc1sc(NC(=O)CN2C(=O)NC3(CCCC3)C2=O)nc1-c1ccc(F)cc1	TDP1 cell CPT inconclusive, TDP1 cell noCPT inconclusive
CC[C@@H]1CC2=C(C(=O)OC(C)(C)O2)[C@H](c2ccc(Cl)cc2)O1	none (no result: MCF10A rereplic, SW480 rerep, Chronic BCR inh)
Cc1cccc(C)c1NC(=O)CN(C)S(=O)(=O)c1ccc2c(c1)n(C)c(=O)c(=O)n2C	none (no result: IL-1B inflam inh, MCF10A rereplic, SW480 rerep, Chronic BCR inh)
CC(=O)Nc1ccc(CN(C)c2c(C)nc3ccc(C(=O)NCCCn4ccnc4)cn23)cc1	none (no result: MCF10A rereplic, SW480 rerep, Chronic BCR inh)
CCOC(=O)CC(=O)Nc1c(C)cc(C)cc1C	none
O=C(Nc1c(-c2ccc3c(c2)OCO3)[nH][nH]c1=O)c1ccccc1	TDP1 cell CPT inconclusive, TDP1 cell noCPT inconclusive (no result: MCF10A rereplic, SW480 rerep, Chronic BCR inh)
COc1ccc(Nc2nc(C)nc3c2nnn3Cc2ccccc2)cc1OC	TDP1 cell CPT inconclusive, TDP1 cell noCPT 23µM
O=C(Nc1ccccc1)C1=C[C@H](c2coc3ccccc3c2=O)C[C@H](OCCCCO)O1	TDP1 cell CPT inconclusive, TDP1 cell noCPT inconclusive
COc1ccc(CNCC(O)(c2ccc(F)cc2)c2ccc(F)cc2)cc1	TDP1 cell CPT inconclusive, IL-1B inflam inh -89.3, MCF10A rereplic inconclusive, SW480 rerep inconclusive, TDP1 cell noCPT 13µM, Chronic BCR inh inconclusive
Clc1ccc2c(c1)C(N1CCNCC1)=Nc1ccccc1O2	TDP1 cell CPT 14.6µM!, TDP1 cell noCPT 7.31µM!
S=C(Nc1cccc(Cl)c1)Nc1ccccc1Oc1ccccc1	TDP1 cell CPT inconclusive, MCF10A rereplic inconclusive, TDP1 cell noCPT 21µM
COc1cccc(N2CC(NC(=O)COc3ccc4ccccc4c3)CC2=O)c1 (stereo not drawn)	TDP1 cell CPT inconclusive, TDP1 cell noCPT inconclusive (no result: IL-1B inflam inh, MCF10A rereplic, SW480 rerep)
CCOC(=O)c1cc(-c2ccccc2)n(-c2cccc(C(=O)Nc3cccc(C)c3)c2)c1C	TDP1 cell CPT inconclusive, TDP1 cell noCPT 23.1µM (no result: IL-1B inflam inh, MCF10A rereplic, SW480 rerep)
C=CCOC(=O)/C=C/C(=O)NC(N)=O	TDP1 cell CPT 10µM, MCF10A rereplic inconclusive, TDP1 cell noCPT 16µM, Chronic BCR inh inconclusive
Cc1ccc(S(=O)(=O)N2CCOCC2)cc1C(=O)OC(C)C(=O)c1ccccc1 (stereo not drawn)	SW480 rerep inconclusive
COc1cc(NS(=O)(=O)c2ccc3c(c2)CCCN3C(C)=O)cc(OC)c1OC	TDP1 cell CPT 8.2µM, TDP1 cell noCPT 9.2µM (no result: IL-1B inflam inh, MCF10A rereplic, SW480 rerep, Chronic BCR inh)
COc1ccccc1/C=C/CN1CCCC(CCC(=O)NCc2ccccc2F)C1 (stereo not drawn)	TDP1 cell CPT 18µM, IL-1B inflam inh inconclusive, TDP1 cell noCPT 21µM
O=C(c1ccc(S(=O)(=O)Nc2cccc(C(F)(F)F)c2)cc1)N1CCN(c2ccccc2O)CC1	TDP1 cell CPT inconclusive, IL-1B inflam inh inconclusive, MCF10A rereplic inconclusive, TDP1 cell noCPT 23µM
CCOC(=O)CSc1nnc(NC(=O)c2ccc3c(c2)OCO3)s1	Chronic BCR inh inconclusive
CN1CCN(C(=O)CN(C)S(=O)(=O)c2ccc3ccccc3c2)CC1	none
CN(C(=O)c1cccc(NC(=O)Cc2ccc(NC(=O)C3CCCN(C(=O)CCc4ccccc4)C3)cc2)c1)C1CCC1 (stereo not drawn)	TDP1 cell CPT inconclusive, MCF10A rereplic inconclusive, TDP1 cell noCPT 15µM (no result: Chronic BCR inh)
CCC(Sc1nc2sc(C(=O)OC)c(C)c2c(=O)n1N)C(=O)N(CC)CC (stereo not drawn)	TDP1 cell CPT inconclusive, TDP1 cell noCPT 13µM
FC(F)(F)c1nnc2c(Sc3ccccn3)nc3ccccc3n12	TDP1 cell CPT 5.17µM, IL-1B inflam inh -66.0, MCF10A rereplic inconclusive, SW480 rerep inconclusive, TDP1 cell noCPT 4.61µM, Chronic BCR inh inconclusive
COc1cc(NS(=O)(=O)c2ccc(-n3cccn3)cc2)cc(OC)c1	TDP1 cell CPT 13µM, TDP1 cell noCPT 12µM (no result: MCF10A rereplic, SW480 rerep, Chronic BCR inh)

Screens (PubChem)
